# Experimental data reported in PubChem BioAssay (EPA / NIEHS).
# Where a structure was tested more than once in an assay, its records may differ in their call. The source made the active and inactive calls. The calls were made as follows: active = hit-call score of the fitted dose curve at least 0.9, where 1 is the maximum; inactive = score below 0.9.
# Read-out: Plasminogen activator inhibitor-1 (PAI1), SERPINE1 (gene 5054)
# Experiment: BSK_MyoF_PAI1: BioMAP Diversity Plus: MyoF Assay for Plasminogen activator inhibitor-1 (PAI1) Biomarker Activity (AID 2284256);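 as to outcome: PAI-1 protein level measured by ELISA in fibroblast cultures; PAI-1 read 24 h after compound addition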
# Conditions: primary human lung fibroblasts
# In short: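 Human lung fibroblasts (MyoF system) were exposed to test chemicals for 24 h, then PAI-1 was quantified by ELISA. Activity was fitted in the positive (signal-gain) direction relative to DMSO vehicle as baseline.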
SMILES,outcome,AC50
Cc1ccc(O)c(-n2nc3ccccc3n2)c1,inactive,–
C=CC(=O)OCCC(F)(F)C(F)(F)C(F)(F)C(F)(F)F,inactive,–
OCC(F)(F)C(F)(F)C(F)(F)C(F)(F)C(F)(F)C(F)(F)CO,inactive,–
CCN(CC)c1ccc(N=Nc2ccccc2)cc1,inactive,–
NCC(F)(F)C(F)(F)C(F)(F)C(F)(F)C(F)(F)C(F)(F)C(F)(F)C(F)(F)F,inactive,–
O=C=NCc1cccc(CN=C=O)c1,inactive,–
O=S(=O)(OCC(F)(F)F)C(F)(F)C(F)(F)C(F)(F)C(F)(F)F,inactive,–
O=S(=O)(O)CCC(F)(F)C(F)(F)C(F)(F)C(F)(F)F,inactive,–
O=C(O)C(F)(F)C(F)(F)C(F)(F)OC(F)(C(F)(F)F)C(F)(F)F,inactive,–
O=C(F)C1(F)C(F)(F)C(F)(F)C(F)(F)C(F)(F)C1(F)F,inactive,–
CNS(=O)(=O)C(F)(F)C(F)(F)C(F)(F)C(F)(F)C(F)(F)C(F)(F)C(F)(F)C(F)(F)F,inactive,–
CC(C)(C)c1cc(CCC(=O)NCCCCCCNC(=O)CCc2cc(C(C)(C)C)c(O)c(C(C)(C)C)c2)cc(C(C)(C)C)c1O,inactive,–
CCN(CC)c1ccc(C=O)cc1,inactive,–
NS(=O)(=O)C(F)(F)C(F)(F)C(F)(F)C(F)(F)C(F)(F)C(F)(F)F,inactive,–
Cc1cnccn1,inactive,–
Cc1ccc(S(=O)(=O)C(I)I)cc1,–,8.61 µM (active)

SMILES,outcome,AC50
Cc1cc(O)c(C(C)(C)C)cc1C(C)(C)C,–,7.48 µM (active)
Cc1cc(C)c(O)c(C(C)(C)C)c1,–,36.4 µM (active)
O=C=Nc1cccc2c(N=C=O)cccc12,inactive,–
O=C(O)C(F)(F)C(F)(F)C(F)(F)OC(F)(F)F,inactive,–
O=C1c2c(O)ccc(Nc3ccc(CCO)cc3)c2C(=O)c2c([N+](=O)[O-])ccc(O)c21,–,32.3 µM (active)
COC(F)(C(F)F)C(F)(F)F (stereo not drawn),inactive,–
CCOC(=O)CC(=O)C(F)(F)C(F)(F)F,inactive,–
CC1=CC2C3C=CC(C3)C2C1C (stereo not drawn),inactive,–
CN(C(=O)C(F)(F)C(F)(F)C(F)(F)F)[Si](C)(C)C,inactive,–
NC(=O)C(F)(F)C(F)(F)C(F)(F)C(F)F,inactive,–
O=S(=O)(Cl)C(F)(F)C(F)(F)C(F)(F)C(F)(F)C(F)(F)C(F)(F)C(F)(F)C(F)(F)F,inactive,–
O=C(O)C(F)(F)C(F)(F)C(F)(F)C(F)(F)C(F)(F)C(F)(F)C(F)F,inactive,–
O=C(O)CCC(F)(F)C(F)(F)C(F)(F)C(F)(F)C(F)(F)C(F)(F)C(F)(F)F,inactive,–
CCN(CCO)S(=O)(=O)C(F)(F)C(F)(F)C(F)(F)C(F)(F)C(F)(F)C(F)(F)C(F)(F)C(F)(F)F,inactive,55.1 µM (active)
O=C(O)C(F)(F)C(F)(F)C(F)(F)C(=O)O,inactive,–
CCOC(C=C(C)CCC=C(C)C)OCC,–,20 µM (active)
